The structures appear in SMILES notation. A number with no mark means an inactive call. Records with an inconclusive call do not appear. Activity calls are given as the source filed them. Calls follow the shape of the dose curve; as a rule, active = well fitted curve in the direction sought with a large enough effect in the repeat runs; inconclusive = weak or mixed curves; inactive = no such curve, though single readings can be large; an effect the other way counts as inactive or inconclusive. Where a SMILES comes first, the peptide text is derived from it.

Experimental findings from PubChem BioAssay (Tox21) are described below.

Assay [1] is described as follows: qHTS RealTime-Glo MT Cell Viability Assay in HepG2 cells - 32 hour (AID 1224877). Also: nearly all actives have a fitted effect of over 55% in size. In short, it runs like this:
(§1)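 qHTS, HepG2, 600 cells/well, RealTime-Glo (NanoLuc + prosubstrate) added with cells; 5 h preincubation; DMSO compound addition; 37 C; luminescence at 0/8/16/24/32/40 h.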
(In qHTS, concentration-response curves come from the screen itself.)

The nature of assay [2]: A CellTox Green Cytotoxicity Assay to monitor cytotoxicity in HepG2 cells - 24 hour (AID 1224878). Also: nearly all actives have a fitted effect of over 45% in size. In short, it runs like this: (§2)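 Real-time, homogeneous cytotoxicity readout: dead-cell DNA staining by CellTox Green in HepG2 monolayers, fluorescence measured at timed intervals up to 40 h of continuous compound exposure.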
A short description of assay [3]: qHTS RealTime-Glo MT Cell Viability Assay in HEK293 cells - 0 hour (AID 1224880). Also: top concentration of the series differs between compounds; nearly all actives have a fitted effect of over 45% in size. The essentials:
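Nonlytic bioluminescent viability monitoring. HEK293 at 600 cells/well with reagent; 5 h settle; compound transfer by pintool; plates held at 37 C and read at set time points.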

Assay [4] in a line: A CellTox Green Cytotoxicity Assay to monitor cytotoxicity in HEK293 cells - 32 hour (AID 1224881). Also: nearly all actives have a fitted effect of over 40% in size. Also: potency is read from the fitted curve at half-maximal effect. The essentials:
(§3)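 Cytotoxicity was tracked continuously in HEK293 cells by a DNA-binding dye excluded from viable cells. Compounds were transferred in DMSO 5 h after seeding; fluorescence was recorded at intervals up to 40 h.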

Assay [5] can be described thus: A CellTox Green Cytotoxicity Assay to monitor cytotoxicity in HepG2 cells - 0 hour (AID 1224882). Also: nearly all actives have a fitted effect of over 35% in size. The essentials: as §2
A short description of assay [6]: A CellTox Green Cytotoxicity Assay to monitor cytotoxicity in HepG2 cells - 32 hour (AID 1224883). Also: nearly all actives have a fitted effect of over 50% in size. The essentials:
as §2

Assay [7] can be described thus: A CellTox Green Cytotoxicity Assay to monitor cytotoxicity in HEK293 cells - 8 hour (AID 1224884). Also: nearly all actives have a fitted effect of over 35% in size. In short, it runs like this: as §3
Assay [8] is described as follows: qHTS RealTime-Glo MT Cell Viability Assay in HepG2 cells - 16 hour (AID 1224885). Also: nearly all actives have a fitted effect of over 50% in size. The essentials:
as §1

Assay [9] can be described thus: qHTS RealTime-Glo MT Cell Viability Assay in HEK293 cells - 24 hour (AID 1224886). Also: top concentration of the series differs between compounds; nearly all actives have a fitted effect of over 50% in size. In short, it runs like this:
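Assay medium contained NanoLuc luciferase plus cell-permeant prosubstrate, added with HEK293 cells at 600 cells/well. After 5 h at 37 C/5% CO2 compounds were added; plates stayed at 37 C for 40 h with serial luminescence reads.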

A short description of assay [10]: A CellTox Green Cytotoxicity Assay to monitor cytotoxicity in HepG2 cells - 40 hour (AID 1224879). Also: nearly all actives have a fitted effect of over 40% in size. Also: potency is read from the fitted curve at half-maximal effect. In short, it runs like this:
as §2
% is scaled to controls: 0 for no effect and ±100 for the full control effect.

For the molecule `Cc1ccc(C(C)NC(=O)[C@@H](NC(=O)OC(C)C)C(C)C)cc1` (stereo partly specified), the result in assay [1] and in assay [8] was inactive. Also, the Potency result in assay [2], in assay [3], in assay [4], in assay [5], in assay [6] and in [7] was “inactive” throughout. In [9], the Potency result was “inactive”.
With `COc1ccc2c(c1)c1c3n2CCN(C)C3=NCC1`, the molecule was classed as inactive in assay [1] and in assay [8]. Besides, the Potency entry in assay [2], in assay [3], in assay [4], in assay [6], in assay [7] and in assay [9] was “inactive” throughout.
For the molecule `CC(=O)CCc1ccc(OC(C)=O)cc1`, the call in assay [1] and in assay [8] was inactive. Also, the Potency result in [2], in [3], in assay [4], in assay [5], in [6] and in assay [7] was “inactive” throughout. Further, in assay [9], the Potency result is “inactive”.
For the molecule `CC1OCCC1=O` (stereo unspecified), the outcome in assay [1] and in assay [8] was inactive. Further, the Potency entry in assay [10], in assay [3], in [4], in assay [5], in [6] and in assay [7] was “inactive” throughout. In assay [9], the Potency result was “inactive”.
Regarding `Cn1nnc2c(C(N)=O)ncn2c1=O`, the call in assay [1] and in [8] was inactive. Moreover, the Potency entry in assay [10], in assay [3], in assay [4], in assay [5], in assay [6] and in assay [7] was “inactive” throughout. In assay [9], the Potency result was “inactive”.
Consider `N[C@@H](CSCCCO)C(=O)O`, for which the activity change, negative = cytotoxic is 2.25% [at 15.8 µM] in [1] and 0.578% [at 15.8 µM] in assay [8]. For the same molecule, the activity change, negative = cytotoxicity was -0.729% [at 15.8 µM] in assay [3] and 2.46% [at 15.8 µM] in [9]. The cytotoxicity increase in assay [4] is -0.789% [at 15.8 µM]; in assay [6], -15.9% [at 15.8 µM]; in assay [7], -2.04% [at 15.8 µM]. Moreover, in [5], the cytotoxicity was -7.54% [at 15.8 µM].
Turning to `COc1nc(N)nc2nc[nH]c12`, the outcome in assay [1] and in [8] was inactive. Also, the Potency entry in assay [3], in assay [4], in assay [5], in assay [6] and in assay [7] was “inactive” throughout.
On to `O=C(O)CCCCCC(=O)O`, for which the call in assay [1] and in assay [8] was inactive. Also, the Potency entry in assay [3], in assay [5], in [6] and in assay [9] was “inactive” each time. Further, the Potency in assay [4] was 22 µM (active).
Consider `CCN1CCCC1CN` (stereo unspecified), for which the Potency entry in assay [2], in [10], in assay [3], in [4], in [5] and in assay [6] was “inactive” throughout. In addition, the Potency entry in assay [7] and in [9] was “inactive” throughout. Further, in [8], the call was inactive.
With `CC(=O)OC(C)=O`, the call in assay [1] and in [8] was inactive. For the same molecule, the Potency result in [10], in [3], in [4], in [6], in assay [7] and in assay [9] was “inactive” throughout.
Regarding `Cn1c(=O)c2c(ncn2CCO)n(C)c1=O`, the outcome in assay [1] and in [8] was inactive. The Potency entry in assay [3], in [4], in [7] and in [9] was “inactive” throughout.
In the case of `CC(C)CO`, the call in [1] and in assay [8] was inactive. The Potency result in assay [10], in assay [3], in [5], in [6], in assay [7] and in [9] was “inactive” throughout.
As to `CCn1cc(C(=O)O)c(=O)c2cnc(N3CCCC3)nc21`, the results for the cytotoxicity in assay [2] and in [5] were 0.605% [at 6.97 µM] and 3.1% [at 6.97 µM], respectively. The cytotoxicity increase in [10] is 2.25% [at 6.97 µM]; in assay [4], 4.33% [at 6.97 µM]; in assay [6], -0.981% [at 6.97 µM]; in [7] it was 0.169% [at 6.97 µM]. Further, the activity change, negative = cytotoxicity in assay [3] is 0.136% [at 6.97 µM]; in assay [9], 7.35% [at 6.97 µM]. Also, the activity change, negative = cytotoxic in [8] is 2.96% [at 6.97 µM].
Consider `CCC(=O)Oc1ccc2c(c1)CC[C@@H]1[C@@H]2CC[C@@]2(C)[C@H]1C[C@@H](OC(=O)CC)[C@@H]2OC(=O)CC`, for which the molecule was called inactive in [1] and in [8]. For the same molecule, the Potency entry in assay [10], in assay [3], in assay [6], in [7] and in assay [9] was “inactive” in each case.
With `CCCCC1CCC(O)CC1` (stereo unspecified), the Potency result in [2], in [10], in assay [3], in assay [4], in assay [5] and in assay [6] was “inactive” in each case. Further, the Potency entry in assay [7] and in assay [9] was “inactive” each time. Further, the molecule was classed as inactive in assay [8].
In the case of `C=CCCCCCCCCC(=O)OCCCC`, the result in [1] and in assay [8] was inactive. Also, the Potency result in assay [3], in assay [5], in assay [7] and in assay [9] was “inactive” throughout.
`CC/C=C\CCOC(=O)c1ccccc1O`: the result in assay [1] and in assay [8] was inactive. The Potency in assay [10] was 21.9 µM (active). In addition, the Potency entry in [3], in [4], in assay [7] and in assay [9] was “inactive” each time.
For the molecule `CCCc1ccc(O)cc1`, the molecule was called inactive in assay [1] and in assay [8]. Further, the Potency entry in [3], in assay [4], in assay [5], in assay [7] and in assay [9] was “inactive” in each case.
Consider `Cc1c(NC(=O)c2cccnc2)c(=O)n(-c2ccccc2)n1C`, for which the Potency entry in [2], in assay [10], in assay [3], in assay [4], in assay [5] and in assay [6] was “inactive” each time. The Potency result in assay [7] and in assay [9] was “inactive” in each case. Besides, the molecule was called inactive in assay [8].
`CN(C)CCCO[C@@H]1[C@H]2OC(C)(C)O[C@H]2O[C@@H]1C(O)CO` (stereo partly specified): the call in assay [1] and in [8] was inactive. Moreover, the Potency entry in assay [10], in [3], in [6], in [7] and in [9] was “inactive” throughout.
Consider `CCCCCC(C)O` (stereo unspecified), for which the molecule was classed as inactive in assay [1] and in [8]. Also, the Potency entry in [10], in [3], in assay [4], in assay [6], in assay [7] and in [9] was “inactive” throughout.
For `CCO[Si](CC)(OCC)OCC`, the outcome in assay [1] and in assay [8] was inactive. Also, the Potency entry in [10], in assay [3], in assay [5], in [6], in [7] and in [9] was “inactive” throughout.
For the molecule `CC(=O)N[C@@H](CO)C(=O)N[C@@H](CC(=O)O)C(=O)N[C@@H](CCCCN)C(=O)N1CCC[C@H]1C(=O)O` (Ac-SDKP-OH), the call in assay [1] and in assay [8] was inactive. For the same molecule, the Potency entry in [10], in assay [3], in assay [4], in assay [5], in assay [6] and in assay [7] was “inactive” throughout. Moreover, the Potency entry in assay [9] is “inactive”.
On to `COS(=O)(=O)O`, for which the call in [1] and in [8] was inactive. Also, the Potency entry in [3], in assay [5], in assay [7] and in assay [9] was “inactive” in each case.
With `Cc1ccccc1C(N)=O`, the call in assay [1] and in [8] was inactive. The Potency entry in assay [10], in assay [3], in assay [4], in [6], in assay [7] and in assay [9] was “inactive” in each case.
Take `OC1(c2ccc(Cl)cc2)CCNCC1`: the call in assay [1] and in assay [8] was inactive. Moreover, the Potency result in assay [10], in [3], in [4], in assay [5], in assay [6] and in [7] was “inactive” throughout. Further, the Potency result in assay [9] was “inactive”.
